Bioassay records from PubChem.
Only some compounds are listed: those with a hit (about 3.4% of all), similar ones and a draw of the others.
Env fusion inh: HIV envelope-mediated fusion inhibition; HeLa-JRFL Env/CEM21 cell fusion, luciferase; inhibition, % at 12.3 µM; 1.1% of 360,000 active; AID 651610;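 active means mean replicate inhibition score of at least 50 and every replicate individually at or above 50; inconclusive means only one of the two criteria met; inactive means mean below 50 and not all replicates reaching 50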
miR122 inh: blocks miR-122 activity in Huh7 sensor cells. 0.3% of 340,000 active. activation (reporter increase), % at 12.5 µM. Huh7 miR-122 Renilla luciferase sensor, 48 h; neutral wells = 0, positive control = 100;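 active means mean replicate activation score at least 90 and every replicate individually at or above 90; inconclusive means only one of the two criteria met; inactive means neither criterion met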;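 further: higher luciferase means less miR-122 activity so hits act as miR-122 inhibitors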
MITF act: activators of MITF-driven TRPM1 promoter activity in SK-MEL-5 cells. activation, % at 12.5 µM. AID 588334. SK-MEL-5 TRPM1-promoter luciferase, 24 h; % of positive control, neutral wells = 0. 0.75% of 300,000 active;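 active means mean activation of at least 80% with every replicate also reaching 80%; inconclusive means mean reaches 80% but some replicate falls short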
esBAF inh: inhibitors of esBAF chromatin remodeling in mouse ES cells. 2% of 350,000 active. reporter increase, % at 12.5 µM. Bmi1-luciferase knock-in reporter, 24 h; 100% = twice the neutral-well signal; in the data active means activation above about 40%; inconclusive means no clear call, values can overlap the other calls;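 further: a rise in the Bmi1 reporter signal indicates esBAF inhibition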
Wnt bcat act: activators of Wnt/beta-catenin signaling. activation, % at 9.35 µM. 1.2% of 300,000 active. Wnt/beta-catenin reporter cell assay, activator, plate reader. AID 743398; in the data active means activation above about 30%, passing the limit was not always enough; inconclusive means no clear call, values can overlap the other calls
Each line names hits and unclear results; the compound was inactive in the other large screens.

C[C@@H]1CCCCO[C@@H](CN(C)C(=O)C2CCCCC2)[C@@H](C)CN([C@@H](C)CO)C(=O)c2cc(NC(=O)c3ccccc3)ccc2O1	none (no result: MITF act, Wnt bcat act)
COc1cccc2[nH]c(=O)c(-c3ccccc3)cc12	MITF act 105
O=C(NC1CCCC1)N1CCCCN2[C@H](C1)[C@H](c1ccc(/C=C/c3ccccc3)cc1)[C@@H]2CO	none (no result: Env fusion inh, MITF act, Wnt bcat act)
Cc1cccc(C(=O)Nc2ccc3ccccc3c2)c1	esBAF inh 47
COc1ccc(C(=O)OCC(=O)c2cc(OC)ccc2OC)c(OC)c1	none (no result: Env fusion inh, Wnt bcat act)
O=C(Nc1cccc(-c2ccc(N3CCOCC3)nn2)c1)c1ccccc1	MITF act inconclusive
COCC(=O)Nc1ccc2c(c1)[C@@H]1C[C@@H](CC(=O)N3CCOCC3)O[C@@H](CO)[C@@H]1O2	none (no result: MITF act, Wnt bcat act)
O=C(OC(C(=O)Nc1ccc(Cl)cc1C(F)(F)F)c1ccccc1)c1c(Cl)cccc1Cl (stereo unspecified)	Env fusion inh 73 (no result: miR122 inh, esBAF inh)
CNC[C@H]1OCCCC[C@@H](C)Oc2ccc(NS(=O)(=O)c3ccc(C)cc3)cc2C(=O)N([C@@H](C)CO)C[C@@H]1C	none (no result: MITF act, Wnt bcat act)
Cc1nc(NC(=S)Nc2ccccc2)sc1C	Wnt bcat act 80 (no result: miR122 inh, esBAF inh)
COc1ccc(-c2cc(=O)[nH]c3ccccc23)cc1	none
CCC(=O)Nc1ccc2c(c1)OC[C@H](C)N(Cc1cccc(F)c1)C[C@H](C)[C@@H](OC)CN(C)C2=O	none (no result: MITF act, Wnt bcat act)
C[C@@H]1CN([C@@H](C)CO)C(=O)c2cc(-c3ccncc3)cnc2O[C@H]1CN(C)C(=O)NC1CCCC1	none (no result: miR122 inh, MITF act, Wnt bcat act)
COC(=O)c1c(C)oc(C)c1S(=O)(=O)NCc1ccc(OC)cc1	none
CC(=O)NCc1ccc(-c2csc(-c3cccs3)n2)cc1	esBAF inh 53.1
CC1(C(=O)NS(=O)(=O)c2ccc(Cl)cc2)CCN1C(=O)c1cccc(F)c1 (stereo unspecified)	none (no result: MITF act)
COc1ccc(-n2nc3cc(N)c(Br)cc3n2)cc1	esBAF inh 57 (no result: MITF act)
C[C@@H]1CN([C@@H](C)CO)C(=O)Cc2cc(NC(=O)Nc3cccc4ccccc34)ccc2O[C@@H]1CN(C)S(=O)(=O)c1ccccc1	none (no result: MITF act, Wnt bcat act)
Cc1oc(-c2cccc(Cl)c2)nc1CN1CCCC(C(=O)NC(C)c2ccc3c(c2)OCCO3)C1 (stereo unspecified)	Env fusion inh 84.4
Cn1cc(Cl)c(C(=O)OCC(=O)Nc2nc(-c3ccc(Br)cc3)cs2)n1	esBAF inh 61
Oc1ccccc1C=NNc1nc2ccccc2s1	esBAF inh 50.9 (no result: Env fusion inh)
CN(C)c1ccc(NC(=O)CN2CCc3ccccc3C2)cc1	esBAF inh 43.8
CC=Cc1ccc2n(c1=O)C[C@@H]1[C@@H](CO)[C@H](C(=O)NCC3CC3)N(CC3CCOCC3)[C@H]21 (mixture of isomers)	none (no result: Env fusion inh, MITF act, Wnt bcat act)
Cc1cccc(NC(=O)/C=C/c2ccc([N+](=O)[O-])s2)c1	none (no result: miR122 inh, esBAF inh, Wnt bcat act)
COc1ccc(-c2cc3ccccc3[nH]2)cc1	MITF act inconclusive, Wnt bcat act 54.1
Cc1cc(C(O)c2ncc(-c3ccccc3F)[nH]2)ccc1F (stereo unspecified)	miR122 inh 136 (no result: MITF act)
Cc1ccc(-c2csc(NC(=O)CSc3nc(C)cs3)n2)cc1	esBAF inh 45
OC(c1ccccc1)(c1ccccc1)C1CCN(CCCOc2cc(F)cc(F)c2)CC1	none (no result: miR122 inh, MITF act, esBAF inh)
Oc1sc(C=Nc2ccc(F)cc2)c2ccccc12	Wnt bcat act 42
O/N=C\c1ccc(-c2ccccc2)o1	esBAF inh 55 (no result: Env fusion inh)
N#Cc1cc2c(nc1SCc1ccccc1)CCC2	none (no result: miR122 inh, MITF act, esBAF inh, Wnt bcat act)
C[C@@H]1CN([C@H](C)CO)C(=O)Cc2cc(NC(=O)CCCCCC(=O)Nc3ccccc3N)ccc2O[C@@H]1CN(C)C(=O)NC1CCCCC1	none (no result: MITF act, Wnt bcat act)
COCCNC(=O)/C(C#N)=C/c1cc(C)n(C2CCCCC2)c1C	MITF act 91 (no result: miR122 inh, esBAF inh)
Cc1ccc2nc(N(CCN(C)C)C(=O)c3ccc4ccccc4c3)sc2c1	none (no result: Env fusion inh, Wnt bcat act)
COc1ccc(Br)cc1/C=C/c1ccc2cccc(O)c2n1	none
CNC[C@@H]1Oc2c(NC(=O)Nc3ccc(F)cc3)cccc2C(=O)N([C@H](C)CO)C[C@H]1C	none (no result: Env fusion inh, MITF act, Wnt bcat act)
CC/C(=N\Nc1nncc2ccccc12)c1ccc(F)cc1	MITF act 88, esBAF inh 41
C[C@@H]1CN([C@@H](C)CO)C(=O)c2cc(NC(=O)CCC(F)(F)F)ccc2O[C@@H](C)CCCCO[C@H]1CN(C)C(=O)Cc1ccccc1	none (no result: MITF act, Wnt bcat act)
